# Results: the supplement of paper PMC8728848
# Shown is part of a subset that was picked to be rich in the strongest signals.
# B1: GS13846A-bth-444-19-444 (Bacteroides thetaiotaomicron) (protein)
# chain: SCENEFDVSDKADSLISVTVNTLNNQAAYNVGETAQAELWIQRGGLKDASGKVQFVVDPLLLDSLNQEDKTNYELLPENCYEMTNTEFTVDKNELCGYITYHPEKILALSAYNETKYVLPLRLISNDLAINPARNTSFLAFTILEPIVHISNAGVYNINPDLTSTMDIQIGVPFTNKWDILCNLTEDLSLIDEYNQINKVNFTLLPENAYTAPESVTLQEGVSQITASYQLKNNLVPGNYILPIKIGSITASQGGVPNNSLVIDEESNVLFCIVKEGNKINKSGWEVIECSSEHAGNEATYMIDDNESTYWHCKFKNEAGSSVPPFHFIIDMKKEITIAQIDLLNRGDGAANNIKWVEFYASNNNSEWDKIGAGDFNDEGTRATFRYYVKSTKARYLKLIIPEGYGNNCPPAAIRELTVYGLEGNN
# Experiments:
# Assay in all cases: glycan array binding signal (z-score within array); higher = stronger binding
# Details in all cases: glycan notation: IUPAC condensed, linker removed
# GalNAc(b1-4)Gal(b1-4)Glc = molecular target: GalNAc(b1-4)Gal(b1-4)Glc
# How it was run: (§1)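 Arrays were curated from the Consortium for Functional Glycomics database, 3228 in total, and kept only where the protein sequence was available. Binding is expressed as a within-array Z-score. This score was averaged across arrays of the same protein sequence at different concentrations or buffers and across linkers, and negative values can be read as non-binding.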
# GalNAc6S(b1-4)GlcNAc = molecular target: GalNAc6S(b1-4)GlcNAc
# How it was run: as §1
# Glc(b1-4)Glc = molecular target: Glc(b1-4)Glc
# How it was run: as §1
# [1] = molecular target: GlcA3S(b1-3)Gal(b1-4)GlcNAc(b1-2)Man
# How it was run: as §1
# [2] = molecular target: GlcA3S(b1-3)Gal(b1-4)GlcNAc(b1-3)Gal(b1-4)Glc
# How it was run: as §1
# [3] = molecular target: GlcNAc(a1-3)Gal(b1-4)GlcNAc
# How it was run: as §1
# [4] = molecular target: GlcNAc(a1-6)Gal(b1-4)GlcNAc
# How it was run: as §1
# [5] = molecular target: GlcNAc(b1-3)Gal(b1-4)GlcNAc(b1-3)Gal(b1-4)GlcNAc(b1-2)Man(a1-3)[GlcNAc(b1-3)Gal(b1-4)GlcNAc(b1-3)Gal(b1-4)GlcNAc(b1-2)Man(a1-6)]Man(b1-4)GlcNAc(b1-4)[Fuc(a1-6)]GlcNAc
# How it was run: as §1
# [6] = molecular target: GlcNAc(b1-4)Gal(b1-4)GlcNAc
# How it was run: as §1
# [7] = molecular target: Neu5Ac(a2-3)Gal(b1-4)GlcNAc(b1-2)Man(a1-3)[Neu5Ac(a2-3)Gal(b1-4)GlcNAc(b1-2)Man(a1-6)]Man(b1-4)GlcNAc(b1-4)[Fuc(a1-6)]GlcNAc
# How it was run: as §1
# [8] = molecular target: Neu5Ac(a2-3)Gal(b1-4)GlcNAc(b1-3)Gal(b1-4)GlcNAc(b1-3)Gal(b1-4)GlcNAc
# How it was run: as §1
# [9] = molecular target: Neu5Ac(a2-3)Gal(b1-4)GlcNAc(b1-3)Gal(b1-4)GlcNAc(b1-3)Gal(b1-4)GlcNAc(b1-2)Man(a1-3)[Neu5Ac(a2-3)Gal(b1-4)GlcNAc(b1-3)Gal(b1-4)GlcNAc(b1-3)Gal(b1-4)GlcNAc(b1-2)Man(a1-6)]GalNAc
# How it was run: as §1
# [10] = molecular target: Neu5Ac(a2-3)Gal(b1-4)GlcNAc(b1-3)Gal(b1-4)GlcNAc(b1-3)[Neu5Ac(a2-3)Gal(b1-4)GlcNAc(b1-3)Gal(b1-4)GlcNAc(b1-6)]GalNAc
# How it was run: as §1
# [11] = molecular target: Neu5Ac(a2-3)Gal(b1-4)[Fuc(a1-3)]GlcNAc(b1-3)Gal(b1-4)GlcNAc
# How it was run: as §1
# [12] = molecular target: Neu5Ac(a2-3)Gal6S(b1-4)GlcNAc
# How it was run: as §1
# [13] = molecular target: Neu5Ac(a2-6)Gal(b1-4)GlcNAc(b1-2)Man(a1-3)Man(b1-4)GlcNAc(b1-4)GlcNAc
# How it was run: as §1
# [14] = molecular target: Neu5Ac(a2-6)Gal(b1-4)GlcNAc(b1-2)Man(a1-6)[Gal(b1-4)GlcNAc(b1-2)Man(a1-3)]Man(b1-4)GlcNAc(b1-4)GlcNAc
# How it was run: as §1
# [15] = molecular target: Neu5Ac(a2-6)Gal(b1-4)GlcNAc(b1-6)[Gal(b1-3)]GalNAc
# How it was run: as §1
# [16] = molecular target: Neu5Ac(a2-6)GlcNAc(b1-4)GlcNAc
# How it was run: as §1
# [17] = molecular target: Neu5Gc(a2-8)Neu5Gc(a2-6)Gal(b1-4)GlcNAc
# How it was run: as §1
binder,measurement,setting,value
B1,glycan array binding signal (z-score),GalNAc(b1-4)Gal(b1-4)Glc,0
same,glycan array binding signal (z-score),GalNAc6S(b1-4)GlcNAc,5.49
same,glycan array binding signal (z-score),Glc(b1-4)Glc,-0.32
same,glycan array binding signal (z-score),[1],-0.266
same,glycan array binding signal (z-score),[2],-0.082
same,glycan array binding signal (z-score),[3],-0.214
same,glycan array binding signal (z-score),[4],-0.052
same,glycan array binding signal (z-score),[5],0.103
same,glycan array binding signal (z-score),[6],-0.193
same,glycan array binding signal (z-score),[7],-0.407
same,glycan array binding signal (z-score),[8],0.067
same,glycan array binding signal (z-score),[9],-0.089
same,glycan array binding signal (z-score),[10],-0.336
same,glycan array binding signal (z-score),[11],-0.205
same,glycan array binding signal (z-score),[12],-0.129
same,glycan array binding signal (z-score),[13],-0.287
same,glycan array binding signal (z-score),[14],-0.298
same,glycan array binding signal (z-score),[15],1.86
same,glycan array binding signal (z-score),[16],0.027
same,glycan array binding signal (z-score),[17],-0.262
